# Data reported in PubChem BioAssay (NCI).
# The panel holds about 83,000 compounds, 20% with a hit somewhere; the sample as a whole holds those more often.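 Note: values are percent growth. 100 is the growth of untreated cells, values between 100 and 0 indicate rising inhibition; between -100 and 0 indicates cell death.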 Active and inactive are the calls of the source. The calls were made as follows: active = growth percent below 10; inactive = the rest.
# Tested on: COLO 205 colon
# Assay: NCI-60 one-dose screen, 48 h (100 = growth as untreated, 0 = no growth, -100 = all killed)
# Conditions: 10 µM unless noted
row,SMILES,growth
1,C=C1CCC2C3(C)COC(c4cc(F)cc(F)c4)OC3CCC2(C)C1CC(O)C1=CCOC1=O (configuration not stated),59.5% (inactive)
2,CC(=O)Nc1ccc(C(=O)NC(=S)Nc2ccc(S(N)(=O)=O)cc2)cc1,105% (inactive)
3,COc1cc(C2CC(c3cc(OC)c(OC)c(OC)c3)=Nc3c(N)nc(N)nc3N2)ccc1Oc1nc(NCCO)nc(N2CCOCC2)n1 (configuration not stated),110% (inactive)
4,CC1=C(C(=O)c2ccccc2)C(c2cccc(Cl)c2Cl)n2c(nc3ccccc32)N1 (configuration not stated),82.3% (inactive)
5,CN1CCc2c(sc3ncnc(N/N=C/c4ccc(Cl)cc4Cl)c23)C1,-48% (active)
6,O=C(COc1ccc(NC(=O)Nc2ccc(Cl)c(Cl)c2)cc1)N=Nc1c(O)[nH]c2ccc(Br)cc12,-57% (active)
7,Cn1cc(NC(=O)c2cc(NC(=O)c3ccc(C#Cc4ccccc4)cc3)cn2C)cc1C(=O)NCCCN1CCOCC1,-78.7% (active)
8,COCOc1cc2oc(C(=O)N[C@@H](Cc3ccccc3)C(O)C(=O)NCc3ccccc3)c(C)c(=O)c2cc1OCOC (some centres not stated),109% (inactive)
9,Cc1ccc(C(=O)CSc2nc3ccc(C)cc3c(=O)n2-c2ccc(F)cc2)cc1,84% (inactive)
10,CC(C)c1ccc2c(N)c(C(=O)Nc3ccc(C(F)(F)F)cn3)sc2n1,93.1% (inactive)
11,CN(C)CCn1c2ccccc2c2nc3ccc([N+](=O)[O-])cc3nc21,3.88% (active)
12,COc1cc2c(c(OC)c1OC)C(=O)CC(c1cccc(NC(=O)c3cc(NC(=O)[C@H](CO)NC(=O)OC(C)(C)C)ccc3Cl)c1)O2 (some centres not stated),43% (inactive)
